The results in this text go back to PubChem BioAssay AID539 (SRMLSC, 2006).

This assay has as its system phosphomevalonate kinase (Streptococcus pneumoniae D39). The assay is described as follows: S. pneumoniae PMK inhibitors, primary screen, biochemical, mevalonate pathway, pilot trial included (AID 539).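 Also: 0% = full reaction with DMSO carrier and 100% = background rate without enzyme reaction.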 The conditions noted are these: purified PMK, PK/LDH-coupled NADH absorbance 340 nm, at 10 µM, stronger effect = higher value.
Setting [1] is: measured here: pilot screen replicates.

Molecules are shown by their SMILES. The campaign covered roughly 65,000 compounds. About 320 (0.49%) were called active.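 The calls were made as follows: active = top-ranked compounds by inhibition in the single 10 µM screen, taking a fixed number of the strongest; inactive = the rest, inconclusive results apart.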 Many of the other results were omitted from the sample, so actives are more common in it than they were.

The term inhibition denotes the drop in the measured response relative to a control, in per cent. Take `CCc1ccccc1NC(=O)c1cccs1`: the inhibition is 7% (inactive).

On to `CCC(C)n1[nH]c(=O)cc1N` (configuration not stated), for which the inhibition was 5% (inactive).

As for `COc1ccc(CCn2nnnc2C(c2ccccc2)N2CCN(C)CC2)cc1OC` (configuration not stated), the inhibition was 18% (inactive).

On to `COc1ccccc1NC(=O)C1=C(C)NC2=C(C(=O)CCC2)C1c1ccc(C)o1` (configuration not stated), for which the inhibition is 26% (active).

As for `CCOc1cc2[nH]c(=S)n(CCCN3CCCC3=O)c(=O)c2cc1OCC`, the inhibition is 14% (inactive).

As to `CCOC(=O)N1CCN(S(=O)(=O)c2cc3c(cc2C)NC(=O)CO3)CC1`, the inhibition is 14% (inactive).

Take `CCOC(=O)CSc1nc2c(c(=O)n(Cc3ccccc3Cl)c(=O)n2C)n1C`: the inhibition is 5% (inactive).

Consider `O=C(COc1ccc2c3c(c(=O)oc2c1)CCC3)NC1CCCCC1`, for which the inhibition is 15% (inactive).

As to `c1ccc(CCn2nnnc2CN2CCN(C3CCCC3)CC2)cc1`, the inhibition is 0% (inactive). Moreover, the inhibition under setting [1] is 0.5%.

Regarding `Cc1ccccc1CN1CCN(C(=O)c2cccc(F)c2)CC1`, the inhibition is 0% (inactive). The compound further gave an inhibition under setting [1] of 2%.

`Cc1cc2c(=O)n(C)c(SCC(=O)c3cc4ccccc4o3)nc2s1`: the inhibition is 1% (inactive).

Take `CCOC(=O)N1CCN(Cc2nc3c(c(=O)n(C)c(=O)n3C)n2Cc2ccccc2)CC1`: the inhibition is 2% (inactive). This compound yielded an inhibition under setting [1] of 1%.

In the case of `CCOC(=O)CNC(=O)c1nn(-c2cccc(OC)c2)c(=O)c2ccccc12`, the inhibition is 10% (inactive).

In the case of `COc1cc2[nH]c(=O)n(CCC(=O)NC3CCN(Cc4ccccc4)CC3)c(=O)c2cc1OC`, the inhibition was 27% (active).

In the case of `Cc1ccc(S(=O)(=O)N2CCN(C(=O)CCC(=O)NC3CCCc4ccccc43)CC2)cc1` (configuration not stated), the inhibition was 21% (inactive).

For the compound `CCN1CCN(c2c(Cl)cccc2NC(=O)c2ccc(Br)o2)CC1`, the inhibition was 8% (inactive).

Regarding `Clc1ccc(Cn2ncc3c(NCc4cccnc4)ncnc32)cc1`, the inhibition is 9% (inactive). Under setting [1], the inhibition is 1.5%.

For `O=C(O)CCN1C(=O)CC2(CCCCC2)C1=O`, the inhibition was 12% (inactive).

With `CC1(C)CC(=O)C=C(NC2CC(C)(C)NC(C)(C)C2)C1`, the inhibition was 8% (inactive).

Regarding `CCOC(=O)C1CCN(C(=O)C2CCN(S(=O)(=O)CC)CC2)CC1`, the inhibition was 2% (inactive).

On to `CCOC(=O)Cc1csc(NC(=O)C(C)(C)C)n1`, for which the inhibition was 4% (inactive).

Take `CCOC(=O)C1CCN(C(=O)C2CCN(S(=O)(=O)N3CCCC3)CC2)CC1`: the inhibition is 30% (active).

For the compound `COc1ccc(CCNC(=O)CCCCn2c(=O)[nH]c3ccccc3c2=O)cc1OC`, the inhibition is 9% (inactive).

Regarding `CCOC(=O)N1CCC(NC(=O)Cc2cn(C)c3ccccc23)CC1`, the inhibition was 5% (inactive).

For `CCCCNc1nc2c(c(=O)n(C)c(=O)n2C)n1Cc1cccc(OC)c1`, the inhibition was 0% (inactive).

On to `CCCCCOC(=O)C1=C(C)Nc2nnnn2C1c1ccc(OC)c(OC)c1OC` (configuration not stated), for which the inhibition is 11% (inactive).

Take `c1csc(-c2nc(-c3ccncc3)no2)c1`: the inhibition was 0% (inactive).

Regarding `O=C(CSc1nnnn1-c1ccc2c(c1)CCC2)Nc1ccc2c(c1)OCCO2`, the inhibition was 0% (inactive).
